For assay [1], the target named is Lysosomal acid glucosylceramidase (Homo sapiens) (UniProt P04062). Description: Glucocerebrosidase-p2 (AID 348; in the data active = potency below about 10 µM; also: potency is read from the fitted curve at half-maximal effect). As to conditions: purified GBA, blue fluorogenic substrate, 40 min. Put shortly: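 Compounds titrated from 0.6 nM upwards against 0.2 nM enzyme in pH 5.9 citric acid/KH2PO4, taurocholate, tween-20; blue fluorogenic substrate 80 uM, 40 min room temperature, stopped and read Ex 365/Em 440 for AC50.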

Assay [2] is described as follows: AP1 Signaling Pathway (AID 357; active = well fitted curve in either direction with a large enough effect, not every such curve was filed as active;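 also: ME-180 reporter cells stimulated with EGF at its EC50 level; % is scaled to controls: 0 for no effect and ±100 for the full control effect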). Particulars: ME-180 AP-1-bla reporter, EGF-induced, beta-lactamase ratio, 5 h; at 7.69 µM (top of the series) unless noted. In short, it runs like this:
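Cells are seeded overnight, exposed to compound titrations and an EC50 level of EGF for 5 hours at 37 °C, then loaded with CCF4 dye for 2.5 hours. Beta-lactamase activity under the AP-1 element is read as a blue/green ratio.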

In assay [3] the target is Cytochrome P450 1A2 (Homo sapiens) (UniProt P05177). Description: p450-cyp1a2 (AID 410; calls by dose curve; also: potency is read from the fitted curve at half-maximal effect). Put shortly: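 20nM CYP1A2 with 100uM Luciferin-ME (at Km) in 100mM KPO4; compound preincubated 10 min, NADPH regeneration added, 60 min at room temperature. Luciferin quantified by luminescence after detection reagent; normalized to 57 uM furafylline.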
The nature of assay [4]: NFAT Signaling Pathway (AID 444; active = well fitted curve in either direction with a large enough effect, not every such curve was filed as active;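 also: carbachol stimulus at about its EC50 of 1 µM final; % is scaled to controls: 0 for no effect and ±100 for the full control effect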). As to conditions: Jurkat NFAT-bla M1, carbachol, beta-lactamase ratio, 5 h; at 7.69 µM (top of the series) unless noted. Put shortly:
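Jurkat cells with NFAT-driven β-lactamase reporter and co-expressed M1 receptor, stimulated with carbachol (final 1 uM, ~EC50), compound titration, 5 h at 37 °C. CCF4 loaded 1 h at RT; 460/530 nm ratio gave %activity and AC50.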

A short description of assay [5]: Stat Signaling Pathway (AID 446; active = well fitted curve in either direction with a large enough effect, not every such curve was filed as active;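 also: ME-180 cervical cancer cells given 40 pM IL-6 alongside compound; SIE-controlled beta-lactamase reporter measured as 460/530 nm FRET emission ratio; % is scaled to controls: 0 for no effect and ±100 for the full control effect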). In short, it runs like this:
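Screening format detects activators and inhibitors alike: ME-180 SIE-bla cells stimulated at 40 pM IL-6 for 5 hrs with compound, then dual-emission beta-lactamase read at 405 nm excitation.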

The target in assay [6] is Glucocorticoid receptor (Homo sapiens) (UniProt P04150). Description: GR-GFP Redistribution (AID 450;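 active = compounds whose dose series gives a full or clear partial fitted curve of increased nuclear translocation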; also: potency is read from the fitted curve at half-maximal effect). Particulars: U2OS GR-GFP nuclear translocation, laser cytometry, 2 h.
Assay [7] shares this target. The experiment in a line: GR-EFC Redistribution (AID 451; calls by dose curve; also: potency is read from the fitted curve at half-maximal effect). As to conditions: CHO-K1 GR-EFC translocation, beta-gal luminescence, 2 h. In short, it runs like this:
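CHO-K1 cells expressing nuclear EA and GR-ED fragments of b-gal; compounds titrated up to 46 uM final, 2 h at 37 C. GR nuclear translocation read as complemented b-gal luminescence after 1 h RT detection.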

For assay [8], the target named is Mitogen-activated protein kinase 10 (Mus musculus) (UniProt Q61831). Description: JNK3 AlphaScreen Assay (AID 530; active = well fitted curve in either direction with a large enough effect, not every such curve was filed as active;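 also: kinase came from lysate of stimulated human HepG2 cells; signal reports phosphorylation of biotinylated GST-cJun 1-79 at Ser73 with 10 µM ATP; % is scaled to controls: 0 for no effect and ±100 for the full control effect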). Put shortly:
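Pre-activated (IL-1β/TNFα) JNK3 in HepG2 lysates phosphorylates biotin-GST-cJun(1-79), 10 uM ATP; anti-phospho-cJun(Ser73) AlphaScreen read at room temperature, pH 7.6 Tris buffer. Compounds pre-incubated 15 min as titrations.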

For assay [9], the target named is 3',5'-cyclic-AMP phosphodiesterase 4B (Homo sapiens) (UniProt Q07343). Description: qHTS Assay for Inhibitors of PDE-IV (AID 607; active = well fitted activation curve with a large enough effect in the main read-out, with a control signal flat, not every such curve was filed as active; also: % of control where 0% means no effect). Put shortly: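 The readout is membrane depolarisation from a cAMP-sensing CNG channel, detected with a potential dye at ex 535/em 590. Cells were HEK293-derived (endogenous PDE-IV) at 1000 cells/well, titrated up to 22.9 uM final.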

Assay [10] has as its target Dual specificity protein kinase CLK4 (Homo sapiens) (UniProt Q9HAZ1). Description: qHTS Assay for Inhibitors of CDC-like Kinase 4 (Kinase-Glo Assay) (AID 1770). Also: nearly all actives have a fitted effect of over 65% in size. Also: potency is read from the fitted curve at half-maximal effect. Put shortly:
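Recombinant human Clk4 (25 nM) phosphorylated RS repeat peptide (100 uM) with 1 uM ATP in Tris pH 7.5/MgCl2/EGTA/DTT/Triton buffer for 4.5 h at room temperature. Residual ATP was quantified by Kinase-Glo luciferase luminescence.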

The target is the same in assay [11]. The experiment in a line: qHTS Assay for Inhibitors of CDC-like Kinase 4 (ADP-Glo Assay) (AID 1771). Also: nearly all actives have a fitted effect of over 70% in size. Also: potency is read from the fitted curve at half-maximal effect. In short, it runs like this: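 25 nM Clk4 with 100 uM RS repeat peptide and 1 uM ATP (final) in buffer with 2 mM MgCl2, 0.5 mM EGTA, 2.5 mM DTT, 0.01% Triton X-100; 1 h at room temperature; ADP-Glo luminescence for ADP formed.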
Assay [12] concerns the target Ubiquitin carboxyl-terminal hydrolase 1 (Homo sapiens) (UniProt O94782). The experiment in a line: Inhibitors of USP1/UAF1: Pilot qHTS (AID 504865).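 Also: rhodamine fluorescence freed from ubiquitin-rhodamine substrate followed over time; top concentration of the series differs between compounds; % is scaled to controls: 0 for no effect and ±100 for the full control effect; nearly all actives have a fitted effect of over 35% in size.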 In short, it runs like this: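 USP1/UAF1 complex (1nM) preincubated with compound 15 min at room temperature, then Ub-Rho substrate (150nM final) added. Fluorescence read kinetically at 480/540 nm, 6 reads every 60 seconds. Buffer: 50mM HEPES pH 7.8, 0.5mM EDTA, 0.1 mg/ml BSA, 1mM TCEP, 0.01% Tween-20.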

Assay [13] addresses Dual specificity protein kinase CLK4 (Homo sapiens) (UniProt Q9HAZ1). Description: qHTS Assay for Inhibitors of CDC-like Kinase 4 (ADP-FP Assay) (AID 1795). Also: nearly all actives have a fitted effect of over 60% in size. Also: potency is read from the fitted curve at half-maximal effect. In short, it runs like this:
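Recombinant human Clk4 (6.25 nM) phosphorylated RS repeat peptide (100 uM) with 1 uM ATP in Tris pH 7.5/MgCl2/EGTA/DTT/Triton buffer for one hour. ADP was quantified by Transcreener competitive fluorescence polarization against an ADP calibration curve.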

Assay [14] addresses Cytochrome P450 3A4 (Homo sapiens) (UniProt P08684). Description: qHTS Assay for Activators of Cytochrome P450 3A4 (AID 885). Also: nearly all actives have a fitted effect of over 65% in size. Put shortly: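 Steps: enzyme/substrate mix dispensed; compound added, 10 min RT; NADPH regeneration solution added, 60 min RT; luciferin detection buffer stops reaction; 20 min later luminescence measured.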
The target in assay [15] is Cytochrome P450 2C19 (Homo sapiens) (UniProt P33261). The experiment in a line: qHTS Assay for Inhibitors and Substrates of Cytochrome P450 2C19 (AID 899). Also: potency is read from the fitted curve at half-maximal effect; nearly all actives have a fitted effect of over 60% in size. In short, it runs like this:
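5 nM human CYP2C19 with 10uM Luciferin-H EGE (at KM) in 50mM KPO4, compound preincubated 10 min at 37C, then NADPH regeneration for 60 min at 37C. Luciferin read by luminescence after detection reagent; normalized to 57uM ketoconazole as full inhibition.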

The target of assay [16] is Cytochrome P450 3A4 (Homo sapiens) (UniProt P08684). Description: qHTS Assay for Inhibitors and Substrates of Cytochrome P450 3A4 (AID 884). Also: potency is read from the fitted curve at half-maximal effect; nearly all actives have a fitted effect of over 50% in size. In short, it runs like this:
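20 nM human CYP3A4 with 25 uM Luciferin-PPXE (at KM) in 200 mM KPO4, preincubated 10 min with compound; NADPH regeneration started a 60 min RT reaction. Luciferin detected by luminescence, normalized to 57 uM ketoconazole as full inhibition.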

Values without a mark were called inactive. Records with an inconclusive call do not appear. Calls of active or inactive are those of the source. Unless noted, calls follow the shape of the dose curve; as a rule, active = well fitted curve in the direction sought with a large enough effect; inconclusive = small, poorly fitted or top-dose-only effect, or another doubt; inactive = no such curve, though single readings can be large; an effect the other way counts as inactive or inconclusive.

Ubiquitin carboxyl-terminal hydrolase 1 (Homo sapiens), sequence (O94782 whole entry, looked up): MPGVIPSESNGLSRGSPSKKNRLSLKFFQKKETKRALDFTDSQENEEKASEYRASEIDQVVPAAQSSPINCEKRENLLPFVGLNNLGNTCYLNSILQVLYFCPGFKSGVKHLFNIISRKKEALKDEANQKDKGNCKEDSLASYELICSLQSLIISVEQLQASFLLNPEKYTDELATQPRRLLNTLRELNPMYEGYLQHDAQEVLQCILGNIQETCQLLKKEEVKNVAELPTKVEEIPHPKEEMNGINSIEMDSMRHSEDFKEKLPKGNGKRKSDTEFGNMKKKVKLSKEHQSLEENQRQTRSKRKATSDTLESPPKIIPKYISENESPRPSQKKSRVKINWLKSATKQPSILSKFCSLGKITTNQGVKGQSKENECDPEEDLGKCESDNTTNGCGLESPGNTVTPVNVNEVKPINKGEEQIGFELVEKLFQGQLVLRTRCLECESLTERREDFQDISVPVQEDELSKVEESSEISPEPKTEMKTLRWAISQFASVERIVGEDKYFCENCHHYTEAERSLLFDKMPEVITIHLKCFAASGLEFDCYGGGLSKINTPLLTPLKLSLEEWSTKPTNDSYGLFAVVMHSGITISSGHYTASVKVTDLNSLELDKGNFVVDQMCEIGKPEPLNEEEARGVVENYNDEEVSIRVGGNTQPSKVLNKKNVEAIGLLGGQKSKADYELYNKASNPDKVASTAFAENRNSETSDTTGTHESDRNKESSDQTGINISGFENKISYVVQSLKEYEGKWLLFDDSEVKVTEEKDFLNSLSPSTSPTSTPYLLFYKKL
Lysosomal acid glucosylceramidase (Homo sapiens), sequence (P04062 whole entry, looked up): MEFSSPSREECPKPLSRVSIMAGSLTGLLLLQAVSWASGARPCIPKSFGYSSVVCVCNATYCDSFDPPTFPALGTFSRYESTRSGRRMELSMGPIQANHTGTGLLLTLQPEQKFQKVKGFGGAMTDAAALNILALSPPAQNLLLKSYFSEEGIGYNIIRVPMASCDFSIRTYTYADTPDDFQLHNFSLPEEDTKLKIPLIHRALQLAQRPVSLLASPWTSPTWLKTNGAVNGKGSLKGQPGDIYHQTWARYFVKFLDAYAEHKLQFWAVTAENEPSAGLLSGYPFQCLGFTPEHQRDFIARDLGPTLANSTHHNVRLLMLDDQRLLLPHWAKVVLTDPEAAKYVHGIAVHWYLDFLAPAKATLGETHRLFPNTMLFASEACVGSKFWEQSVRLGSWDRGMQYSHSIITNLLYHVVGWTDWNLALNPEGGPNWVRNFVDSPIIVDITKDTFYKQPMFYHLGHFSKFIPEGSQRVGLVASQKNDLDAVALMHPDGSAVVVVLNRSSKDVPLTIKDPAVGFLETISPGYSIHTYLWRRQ
Dual specificity protein kinase CLK4 (Homo sapiens), sequence (Q9HAZ1 whole entry, looked up): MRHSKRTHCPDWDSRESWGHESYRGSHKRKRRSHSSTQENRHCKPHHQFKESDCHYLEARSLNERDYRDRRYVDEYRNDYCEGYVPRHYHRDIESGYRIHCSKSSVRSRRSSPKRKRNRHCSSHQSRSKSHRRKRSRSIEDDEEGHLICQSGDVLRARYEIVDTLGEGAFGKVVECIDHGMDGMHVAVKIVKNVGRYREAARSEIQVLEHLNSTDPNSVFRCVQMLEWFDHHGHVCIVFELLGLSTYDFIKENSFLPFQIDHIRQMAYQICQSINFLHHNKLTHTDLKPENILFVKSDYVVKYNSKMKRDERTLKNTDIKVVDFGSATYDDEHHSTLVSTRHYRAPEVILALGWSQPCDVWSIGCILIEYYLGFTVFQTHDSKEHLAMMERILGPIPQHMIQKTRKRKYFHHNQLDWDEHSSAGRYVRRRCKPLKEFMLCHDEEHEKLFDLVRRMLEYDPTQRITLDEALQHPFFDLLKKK
Cytochrome P450 1A2 (Homo sapiens), sequence (P05177 whole entry, looked up): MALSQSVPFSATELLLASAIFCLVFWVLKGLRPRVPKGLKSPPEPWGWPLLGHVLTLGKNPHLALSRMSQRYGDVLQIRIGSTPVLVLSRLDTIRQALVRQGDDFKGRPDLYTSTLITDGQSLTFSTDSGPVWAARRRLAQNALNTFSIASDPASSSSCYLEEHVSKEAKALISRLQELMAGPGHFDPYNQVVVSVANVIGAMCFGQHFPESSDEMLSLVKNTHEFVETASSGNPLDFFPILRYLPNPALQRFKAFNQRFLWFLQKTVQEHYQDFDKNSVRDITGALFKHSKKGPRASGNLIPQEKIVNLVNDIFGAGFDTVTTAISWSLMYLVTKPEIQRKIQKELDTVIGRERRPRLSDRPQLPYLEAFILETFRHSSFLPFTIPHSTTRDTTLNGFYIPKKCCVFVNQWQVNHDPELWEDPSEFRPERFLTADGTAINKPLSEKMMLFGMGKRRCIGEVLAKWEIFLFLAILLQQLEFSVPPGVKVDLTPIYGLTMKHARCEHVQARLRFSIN
3',5'-cyclic-AMP phosphodiesterase 4B (Homo sapiens), sequence (Q07343 whole entry, looked up): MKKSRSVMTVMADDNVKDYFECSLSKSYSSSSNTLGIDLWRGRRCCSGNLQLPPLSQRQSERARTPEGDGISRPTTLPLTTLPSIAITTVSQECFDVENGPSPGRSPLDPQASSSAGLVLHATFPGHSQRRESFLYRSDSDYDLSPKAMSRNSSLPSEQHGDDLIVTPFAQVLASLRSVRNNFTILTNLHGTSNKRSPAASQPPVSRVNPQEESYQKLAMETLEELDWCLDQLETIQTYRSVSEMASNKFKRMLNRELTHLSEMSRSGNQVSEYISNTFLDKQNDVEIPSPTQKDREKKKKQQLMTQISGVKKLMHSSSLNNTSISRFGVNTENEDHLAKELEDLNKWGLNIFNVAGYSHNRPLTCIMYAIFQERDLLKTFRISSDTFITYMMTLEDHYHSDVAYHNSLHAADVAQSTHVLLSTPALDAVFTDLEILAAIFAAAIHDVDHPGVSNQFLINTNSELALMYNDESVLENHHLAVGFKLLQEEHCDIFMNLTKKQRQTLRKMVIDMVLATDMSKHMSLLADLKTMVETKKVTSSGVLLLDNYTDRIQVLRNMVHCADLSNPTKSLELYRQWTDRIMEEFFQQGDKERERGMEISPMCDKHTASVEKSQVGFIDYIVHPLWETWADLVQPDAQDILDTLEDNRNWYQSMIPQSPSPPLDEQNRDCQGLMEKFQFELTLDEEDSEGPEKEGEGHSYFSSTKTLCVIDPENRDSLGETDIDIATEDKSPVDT
Cytochrome P450 3A4 (Homo sapiens), sequence (P08684 whole entry, looked up): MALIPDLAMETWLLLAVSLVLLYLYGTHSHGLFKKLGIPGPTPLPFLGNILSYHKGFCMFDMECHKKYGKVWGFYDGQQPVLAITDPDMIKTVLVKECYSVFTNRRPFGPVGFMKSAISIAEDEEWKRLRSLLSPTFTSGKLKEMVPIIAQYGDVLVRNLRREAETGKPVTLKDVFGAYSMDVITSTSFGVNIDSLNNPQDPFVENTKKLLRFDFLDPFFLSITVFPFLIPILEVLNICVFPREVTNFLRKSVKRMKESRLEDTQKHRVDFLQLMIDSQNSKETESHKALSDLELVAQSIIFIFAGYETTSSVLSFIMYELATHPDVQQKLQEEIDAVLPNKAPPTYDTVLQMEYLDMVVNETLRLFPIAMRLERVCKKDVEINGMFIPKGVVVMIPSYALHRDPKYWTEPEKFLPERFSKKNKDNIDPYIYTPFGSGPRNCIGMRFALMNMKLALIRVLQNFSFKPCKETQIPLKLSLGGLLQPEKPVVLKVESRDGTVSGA
Glucocorticoid receptor (Homo sapiens), sequence (P04150 whole entry, looked up): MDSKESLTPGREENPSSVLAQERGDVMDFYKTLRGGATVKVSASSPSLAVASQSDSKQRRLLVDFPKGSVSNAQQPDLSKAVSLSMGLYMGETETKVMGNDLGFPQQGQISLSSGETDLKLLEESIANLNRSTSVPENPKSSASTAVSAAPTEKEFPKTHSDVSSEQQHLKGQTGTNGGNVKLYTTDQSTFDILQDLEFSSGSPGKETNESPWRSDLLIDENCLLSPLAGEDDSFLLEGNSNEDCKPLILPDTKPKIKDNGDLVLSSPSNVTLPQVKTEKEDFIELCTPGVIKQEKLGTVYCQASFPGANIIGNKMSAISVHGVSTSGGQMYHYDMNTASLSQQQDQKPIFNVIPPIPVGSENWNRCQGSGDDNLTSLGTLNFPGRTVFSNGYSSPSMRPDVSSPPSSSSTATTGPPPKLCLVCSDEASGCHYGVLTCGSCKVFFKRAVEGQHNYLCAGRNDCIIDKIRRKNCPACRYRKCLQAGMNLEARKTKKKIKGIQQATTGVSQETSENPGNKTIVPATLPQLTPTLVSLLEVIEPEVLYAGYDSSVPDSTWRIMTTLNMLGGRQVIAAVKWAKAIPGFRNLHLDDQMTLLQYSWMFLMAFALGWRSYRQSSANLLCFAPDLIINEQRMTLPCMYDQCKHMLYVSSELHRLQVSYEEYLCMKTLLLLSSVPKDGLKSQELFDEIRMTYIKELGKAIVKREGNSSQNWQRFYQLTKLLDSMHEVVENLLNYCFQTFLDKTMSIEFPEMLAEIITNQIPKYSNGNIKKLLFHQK
Cytochrome P450 2C19 (Homo sapiens), sequence (P33261 whole entry, looked up): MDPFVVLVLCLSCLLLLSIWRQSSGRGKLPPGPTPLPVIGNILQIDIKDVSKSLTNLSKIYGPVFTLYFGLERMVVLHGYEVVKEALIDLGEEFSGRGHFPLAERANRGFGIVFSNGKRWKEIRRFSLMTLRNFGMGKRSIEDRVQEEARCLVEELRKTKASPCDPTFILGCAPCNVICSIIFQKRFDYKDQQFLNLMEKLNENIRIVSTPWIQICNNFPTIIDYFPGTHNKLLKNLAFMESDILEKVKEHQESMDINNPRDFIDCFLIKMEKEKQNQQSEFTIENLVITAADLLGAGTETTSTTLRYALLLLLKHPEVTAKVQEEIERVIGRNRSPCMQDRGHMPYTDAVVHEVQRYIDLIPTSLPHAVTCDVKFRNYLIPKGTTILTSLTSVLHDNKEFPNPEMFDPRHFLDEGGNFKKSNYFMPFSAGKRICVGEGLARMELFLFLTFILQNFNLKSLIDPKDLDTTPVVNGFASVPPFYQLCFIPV

Regarding `CN(C)C(=O)c1ccc(-c2cc(NCc3ccccc3)ncn2)cc1`, the Potency in [1] was > 11.4 µM; in [3], 12.6 µM (active); in assay [6], > 46 µM; in assay [7], > 46 µM; in [10], 25.1 µM (active); in assay [11] it was 31.6 µM (active). Further, the activity change, negative = inhibition in assay [2] is -9.2%; in assay [4] it was 27.8%. In addition, in assay [5], the outcome was inactive. In addition, the Potency entry in [8], in assay [9] and in assay [12] was “inactive” each time.
As for `COc1ccc(Oc2ncc3nc(-c4ccccc4)c(=O)n(C[C@H]4CCCO4)c3n2)cc1`, the Potency was > 11.4 µM in assay [1], > 9.22 µM in [6] and > 46 µM in assay [7]. Also, the activity change, negative = inhibition in [4] was -3.65%. In addition, the result in assay [5] was inactive. Also, the Potency entry in [8], in assay [9], in assay [10], in [11], in assay [13] and in assay [12] was “inactive” in each case.
For the compound `COCCn1c(=O)c(CCc2ccccc2)nc2cnc(OCc3ccccc3)nc21`, the values for the activity change, negative = inhibition in assay [2] and in [4] were -21.6% and 4.34%, respectively. For the same compound, the compound was classed as inactive in assay [5]. Besides, the Potency in [6] was > 9.22 µM; in [7], > 46 µM. The Potency entry in assay [10], in [11], in assay [13] and in assay [12] was “inactive” each time.
Regarding `Clc1ccccc1-c1nc(Nc2ccncc2)c2ccccc2n1`, the activity change, negative = inhibition is -2.96% in assay [2] and 8.97% in assay [4]. In addition, the Potency in assay [3] was 0.501 µM (active); in assay [7], > 46 µM; in assay [15], 5.01 µM (active); in [10], 7.94 µM (active); in [11], 7.94 µM (active); in [13], 10 µM (active). The compound was called inactive in [5] and in assay [14]. Also, the Potency entry in assay [8] is “inactive”.
As for `COc1ccc(-n2c(=O)c(-c3cccs3)nc3cnc(N4CCN(C)CC4)nc32)cc1`, the activity change, negative = inhibition in [2] is 8.48%; in assay [4] it was 4.91%. Moreover, the Potency in assay [3] is 2.51 µM (active); in [6] it was > 9.22 µM; in [7], > 46 µM. Further, the call in assay [5] and in assay [14] was inactive. Further, the Potency entry in assay [9], in [10], in assay [11], in assay [13] and in assay [12] was “inactive” in each case.
As to `CN(C)C(=O)c1ccc(-c2nc(Nc3ccccc3)c3ccccc3n2)cc1`, the Potency in [1] was > 11.4 µM; in [3], 0.398 µM (active); in assay [6], > 46 µM; in assay [7], > 46 µM; in assay [10], 15.8 µM (active); in [11] it was 28.2 µM (active). Further, the activity change, negative = inhibition is -10.3% in assay [2] and 2.53% in assay [4]. The compound was classed as inactive in [5] and in assay [14]. In addition, the Potency entry in assay [8] and in assay [12] was “inactive” in each case.
As to `Cc1ccccc1-c1ccc2ncnc(-n3ccnc3)c2c1`, the Potency in assay [3] is 0.794 µM (active); in assay [6] it was > 46 µM; in [7], > 46 µM; in assay [16] it was 0.501 µM (active); in assay [15], 2 µM (active); in [10], 7.94 µM (active). Further, the Potency is 7.08 µM (active) in [11] and 3.98 µM (active) in assay [13]. The Potency result in [8] and in assay [12] was “inactive” each time. Further, the result in assay [14] was inactive.

These data come from PubChem BioAssay (NCATS).
